According to PubChem BioAssay (Tox21):
Values joined by “and” are separate entries in the source; they are usually repeats but may differ in a detail not shown here. Identical values can stand only once. Inconclusive results are not listed. Entries that show only a call come without a potency. Some structures have more than one record in an assay (separate samples or runs), and their calls can disagree. Active and inactive are the calls of the source. Unless noted, calls come from the whole dose curve; as a rule, active = well fitted curve in the direction sought with a large enough effect in the repeat runs; inconclusive = weak or mixed curves; inactive = no such curve, though single readings can be large; an effect the other way counts as inactive or inconclusive.

Experiments:
[1] = qHTS assay to identify small molecule antagonists of the estrogen related receptor (ERR) signaling pathway from Tox21 library - cell viability counter screen (AID 1224834); note: nearly all actives have a fitted effect of over 30% in size; note: potency is the fitted concentration of half-maximal effect
How it was run: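 After 17.5 h of compound exposure at 37 C, ERR cells are incubated with CellTiter-Fluor for 30 min and fluorescence intensity serves as the viability measure.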

[2] = biological target: Luciferin 4-monooxygenase (Photinus pyralis) (UniProt P08659); assay: qHTS assay to identify small molecule inhibitors of firefly luciferase (AID 1224835); note: nearly all actives have a fitted effect of over 25% in size; note: potency is the fitted concentration of half-maximal effect
How it was run: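 Quantitative HTS format; KM concentrations of both substrates. Purified P. pyralis FLuc activity quantified from luminescence images.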

[3] = qHTS assay to identify small molecule agonists of the constitutive androstane receptor (CAR) signaling pathway - cell viability counter screen (AID 1224836); note: nearly all actives have a fitted effect of over 45% in size; note: potency is the fitted concentration of half-maximal effect
How it was run: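 Cells were seeded and incubated 4 hrs. Compounds were added across 15 concentrations together with PK11195 at 0.75 uM final. Plates were incubated 23 hrs at 37 C. CellTiter-Fluor was added and fluorescence measured.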

[4] = qHTS assay to identify small molecule antagonists of the constitutive androstane receptor (CAR) signaling pathway - cell viability counter screen (AID 1224837); note: nearly all actives have a fitted effect of over 45% in size; note: potency is the fitted concentration of half-maximal effect
How it was run: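 Counter screen run in HepG2-CYP2B6-hCAR cells: 4 hr settle, compound titration (15 concentrations) with 50 nM CITCO, 23 hr at 37 C/5% CO2, CellTiter-Fluor fluorescence.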

[5] = qHTS assay to identify small molecule antagonists of the estrogen related receptor signaling pathway with the pleiotropic PPARgamma coactivator (PGC) from Tox21 10K library - cell viability counter screen (AID 1224840; active = well fitted cell-killing curve with a large enough effect in the repeat runs, not every such curve was filed as active; note: nearly all actives have a fitted effect of over 40% in size; note: potency is the fitted concentration of half-maximal effect)
How it was run: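 Following seeding of 2,000 PGC/ERR cells/well and 6 hours' incubation, test compounds were delivered in DMSO. The plates then sat 17.5 hours at 37 C before a fluorogenic live-cell protease reagent (CellTiter-Fluor) was read after 30 min.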

[6] = qHTS assay to identify small molecule antagonists of the estrogen related receptor signaling pathway with the pleiotropic PPARgamma coactivator (PGC) from Tox21 10K library (AID 1224841; call rule not given here; note: actives are mostly falling curves and most rising ones were filed inactive; nearly all actives have a fitted effect of over 50% in size)
How it was run: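 qHTS antagonist format: PGC/ERR cells, 2k/well, compound in DMSO by pin transfer after 6 h attachment, 18 h treatment at 37 C, One-Glo luminescence read at 30 min.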

[7] = qHTS assay to identify small molecule agonists of the estrogen related receptor signaling pathway with the pleiotropic PPARgamma coactivator (PGC) from Tox21 10K library (AID 1224842); note: nearly all actives have a fitted effect of over 15% in size; note: potency is the fitted concentration of half-maximal effect
How it was run: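 PGC/ERR reporter cells (NTP line) were seeded 2,000 per well, rested 6 h at 37 C/5% CO2, then pin-dosed with compounds in DMSO for 18 h at 37 C; luciferase read by One-Glo luminescence after 30 min at room temperature.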

[8] = biological target: Thyrotropin receptor (Homo sapiens) (UniProt P16473); assay: qHTS assay to identify small molecule agonists of the thyroid stimulating hormone receptor (TSHR) signaling pathway (AID 1224843; calls by dose curve; note: nearly all actives have a fitted effect of over 45% in size)
How it was run: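 TSHR-expressing HEK293 cells (800 per well) were exposed to compounds for 30 min at room temperature. cAMP was then detected by HTRF competition with cAMP-d2 and anti-cAMP cryptate, read after 1 h at room temperature. Fifteen concentrations, triplicate.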

[9] = qHTS assay to identify small molecule agonists of the hypoxia (HIF-1) signaling pathway - cell viability counter screen (AID 1224844; calls by dose curve; note: nearly all actives have a fitted effect of over 50% in size; note: potency is the fitted concentration of half-maximal effect)
How it was run: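 Cells (HRE-bla ME-180, 2,000 per well) sat 5 hrs at 37C, got compound for 17 hrs, were read for CCF4-AM FRET, and were finally lysed with CellTiter-Glo for a 30 min room-temperature luminescence read.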

[10] = qHTS assay to identify small molecule agonists of H2AX (AID 1224845; active = well fitted activation curve with a large enough effect in the signal ratio in the repeat runs, not every such curve was filed as active; the % refers to the signal ratio)
How it was run: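 Wild-type CHO-K1 cells plated overnight, then exposed 3 hr at 37C to compounds at 15 concentrations (0.76% DMSO). Lysed, then HTRF anti-pH2AX(S139)-cryptate/anti-H2AX-d2 detection after 24 hr at room temperature; emissions 665 and 620 nm.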

[11] = qHTS assay to identify small molecule agonists of the hypoxia (HIF-1) signaling pathway (AID 1224846; active = well fitted activation curve with a large enough effect in the signal ratio in the repeat runs, not every such curve was filed as active; the % refers to the signal ratio)
How it was run: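 A low-serum medium (0.5% dialyzed FBS) holding 2,000 HRE-bla ME-180 cells per well is preincubated for 5 hrs, dosed with compounds by pintool, and kept a further 17 hrs at 37C, 5% CO2 before CCF4-AM FRET detection of beta-lactamase.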

[12] = qHTS assay to identify small molecule agonists of H2AX - cell viability counter screen (AID 1224847; calls by dose curve; note: nearly all actives have a fitted effect of over 30% in size; note: potency is the fitted concentration of half-maximal effect)
How it was run: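 Cytotoxicity counter screen in wild-type CHO-K1 cells: a 3 hr compound treatment at 37C across 15 concentrations, followed by CellTiter-Glo luminescence to gauge viable cells.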

[13] = qHTS assay to identify small molecule antagonists of the estrogen related receptor (ERR) signaling pathway from Tox21 library (AID 1224848); note: nearly all actives have a fitted effect of over 50% in size; note: potency is the fitted concentration of half-maximal effect
How it was run: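 Cells: ERR line, 2,000/well; 6 h preincubation 37 C/5% CO2. Cpd in DMSO via pin tool; 18 h, 37 C. ONE-Glo, 30 min RT, luminescence.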

[14] = qHTS assay to identify small molecule agonists of the estrogen related receptor (ERR) signaling pathway from Tox21 library (AID 1224849; calls by dose curve; note: nearly all actives have a fitted effect of over 15% in size); details: ERR reporter cell line, ONE-Glo luciferase, 18 h
How it was run: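 Screening used an NTP-provided ERR luciferase cell line. Compounds in DMSO were added 6 h after seeding and left 18 h at 37 C before a 30 min ONE-Glo step and luminescence reading.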

[15] = qHTS RealTime-Glo MT Cell Viability Assay in HepG2 cells - 24 hour (AID 1224867); note: nearly all actives have a fitted effect of over 50% in size; note: potency is the fitted concentration of half-maximal effect
How it was run: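 Tox21 10K library screened in qHTS format on HepG2 cells carrying RealTime-Glo reagents. Compounds were added after a 5 h preincubation, and the luminescent signal from continuous culture was measured repeatedly during 40 h treatment.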

[16] = qHTS RealTime-Glo MT Cell Viability Assay in HEK293 cells - 32 hour (AID 1224868); note: nearly all actives have a fitted effect of over 50% in size; note: potency is the fitted concentration of half-maximal effect
How it was run: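 Luminescence generated by NanoLuc from substrate produced by living HEK293 cells served as the viability signal. Each value reflects the reading at its stated time point during continuous 40 h compound exposure at 37 C.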

[17] = A CellTox Green Cytotoxicity Assay to monitor cytotoxicity in HEK293 cells - 0 hour (AID 1224869); note: nearly all actives have a fitted effect of over 50% in size; note: potency is the fitted concentration of half-maximal effect
How it was run: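 Fluorescence intensity, read at 0, 8, 16, 24, 32 and 40 h of compound treatment, reflected dye binding to DNA of dead HEK293 cells; compounds (23 nL, DMSO) were added 5 h after plating cells with reagent.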

[18] = biological target: Nuclear receptor subfamily 1 group I member 3 (Homo sapiens) (UniProt Q14994); assay: qHTS assay to identify small molecule agonists of the constitutive androstane receptor (CAR) signaling pathway (AID 1224839); note: nearly all actives have a fitted effect of over 15% in size; note: potency is the fitted concentration of half-maximal effect;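 for activation: HepG2 cells stably carrying human CAR and a CYP2B6 luciferase reporter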
How it was run: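 Cells were plated and incubated 4 hrs, then dosed with compounds at 15 concentrations. PK11195 was added to 0.75 uM final. After 24 hrs at 37 C, luciferase luminescence was measured.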

[19] = biological target: Nuclear receptor subfamily 1 group I member 3 (Homo sapiens) (UniProt Q14994); assay: qHTS assay to identify small molecule antagonists of the constitutive androstane receptor (CAR) signaling pathway (AID 1224838);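 note: HepG2 cells stably expressing hCAR with CYP2B6 luciferase reporter stimulated by CITCO; nearly all actives have a fitted effect of over 40% in size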; note: potency is the fitted concentration of half-maximal effect
How it was run: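 Cell line: HepG2 double-stable for hCAR and CYP2B6-2.2kb reporter. Agonist: CITCO, 50 nM final. Compounds: 15 concentrations, 24 h, 37 C. Detection: ONE-Glo luminescence.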

Chain of Thyrotropin receptor (Homo sapiens) (P16473 whole entry, looked up): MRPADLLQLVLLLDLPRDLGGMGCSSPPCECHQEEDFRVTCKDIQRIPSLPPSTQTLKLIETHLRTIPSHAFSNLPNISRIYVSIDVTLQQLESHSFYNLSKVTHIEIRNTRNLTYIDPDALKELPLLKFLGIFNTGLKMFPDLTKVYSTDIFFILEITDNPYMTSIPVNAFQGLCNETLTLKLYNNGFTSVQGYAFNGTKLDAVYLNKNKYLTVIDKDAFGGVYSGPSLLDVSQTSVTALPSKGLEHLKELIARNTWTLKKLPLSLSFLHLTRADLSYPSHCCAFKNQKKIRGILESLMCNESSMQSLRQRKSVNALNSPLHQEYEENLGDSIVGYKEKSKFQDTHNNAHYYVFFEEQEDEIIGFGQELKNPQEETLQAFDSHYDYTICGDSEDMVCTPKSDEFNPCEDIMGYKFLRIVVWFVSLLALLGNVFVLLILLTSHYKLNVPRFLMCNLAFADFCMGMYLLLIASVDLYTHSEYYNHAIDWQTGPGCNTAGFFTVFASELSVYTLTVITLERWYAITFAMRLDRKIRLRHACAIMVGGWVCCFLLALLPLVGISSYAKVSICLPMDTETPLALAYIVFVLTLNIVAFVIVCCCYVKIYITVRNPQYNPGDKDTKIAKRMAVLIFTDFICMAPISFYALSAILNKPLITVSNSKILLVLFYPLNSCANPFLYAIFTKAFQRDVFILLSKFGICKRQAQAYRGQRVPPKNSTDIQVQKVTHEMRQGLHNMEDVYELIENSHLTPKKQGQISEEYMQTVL
Chain of Nuclear receptor subfamily 1 group I member 3 (Homo sapiens) (Q14994 whole entry, looked up): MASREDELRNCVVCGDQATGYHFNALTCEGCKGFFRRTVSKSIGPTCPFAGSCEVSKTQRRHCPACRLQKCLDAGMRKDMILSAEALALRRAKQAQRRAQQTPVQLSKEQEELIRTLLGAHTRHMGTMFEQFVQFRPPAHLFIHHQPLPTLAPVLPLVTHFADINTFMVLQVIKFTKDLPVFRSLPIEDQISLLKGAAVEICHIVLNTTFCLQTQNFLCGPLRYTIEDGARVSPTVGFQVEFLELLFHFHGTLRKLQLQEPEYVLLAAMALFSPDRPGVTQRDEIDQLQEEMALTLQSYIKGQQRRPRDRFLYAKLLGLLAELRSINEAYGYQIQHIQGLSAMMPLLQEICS
Chain of Luciferin 4-monooxygenase (Photinus pyralis) (P08659 whole entry, looked up): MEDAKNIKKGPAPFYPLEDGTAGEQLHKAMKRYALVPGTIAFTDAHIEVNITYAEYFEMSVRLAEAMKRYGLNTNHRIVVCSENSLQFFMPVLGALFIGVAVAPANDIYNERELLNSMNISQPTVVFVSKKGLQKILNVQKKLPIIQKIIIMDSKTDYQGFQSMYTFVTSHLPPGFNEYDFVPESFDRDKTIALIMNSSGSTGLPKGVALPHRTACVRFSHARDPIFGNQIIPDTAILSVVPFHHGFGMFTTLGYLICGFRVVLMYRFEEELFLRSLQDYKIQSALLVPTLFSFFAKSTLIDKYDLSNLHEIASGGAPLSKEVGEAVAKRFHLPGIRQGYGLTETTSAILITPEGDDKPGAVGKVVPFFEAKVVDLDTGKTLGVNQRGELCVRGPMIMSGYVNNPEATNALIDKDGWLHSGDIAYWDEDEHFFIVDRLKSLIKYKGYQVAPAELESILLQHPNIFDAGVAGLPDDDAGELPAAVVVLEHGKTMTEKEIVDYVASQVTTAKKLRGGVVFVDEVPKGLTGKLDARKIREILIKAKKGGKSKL

Structure (SMILES)	Potency [1]	Potency [2]	Potency [3]	Potency [4]	Potency [5]	Potency [6]	Potency [7]	Potency [8]	Potency [9]	outcome [10]	Potency [11]	Potency [12]	Potency [13]	activity change, positive = activation ([14]; at 92.4 µM (top of the series))	Potency [15]	Potency [16]	Potency [17]	Potency [18]	activity change, positive = activation ([14]; at 42.5 µM (top of the series))	Potency [19]
Nc1ccc(Cl)cc1Cl	inactive	inactive	inactive	inactive	inactive	inactive	inactive	inactive	inactive	inactive	inactive	inactive	inactive	1.8% (inactive)	inactive	inactive	inactive			
COC(=O)Nc1nc2ccc(S(=O)c3ccccc3)cc2[nH]1 (stereo unspecified)		inactive	inactive	inactive	inactive	inactive	inactive and 11.9 µM (active)		inactive	inactive	inactive	inactive	inactive	-9.11% (inactive)	inactive	9.76 µM (active) and 952 nM (active)	inactive	inactive and 6.68 µM (active)	3.15% (active)	
CCCCNS(=O)(=O)c1ccccc1	inactive	inactive	inactive	inactive	inactive			inactive	inactive	inactive	inactive	inactive			inactive		inactive			
NNc1ccc(C(=O)O)cc1	inactive	32.1 µM (active) and 4.53 µM (active)	inactive	inactive	inactive			inactive	inactive	inactive	inactive	inactive			inactive	inactive	inactive			
O=C(OCc1ccccc1)c1ccccc1O	inactive	17.7 µM (active) and 12.6 µM (active)	inactive	inactive	inactive			inactive	inactive	inactive	inactive	inactive			inactive		inactive			
O=S(=O)(O)c1ccc(O)cc1	inactive	inactive	inactive	inactive	inactive			inactive	inactive	inactive	inactive	inactive			inactive		inactive			
Cc1cc2nc3c(=O)[nH]c(=O)nc-3n(C[C@H](O)[C@H](O)[C@H](O)CO)c2cc1C		inactive						inactive	inactive	inactive		inactive			inactive		43.2 µM (active) and 40.5 µM (active) and 11.7 µM (active)	inactive		inactive
Nc1ccccc1N		8.15 µM (active) and 1.78 µM (active)			inactive				43.6 µM (active)		inactive	inactive			inactive		50.1 µM (active)	24.3 µM (active)		
CCCCCCCCCCCO	inactive		inactive	inactive	inactive	inactive	inactive	inactive	inactive	inactive	inactive	inactive	inactive	-4.02% (inactive) and 0.762% (inactive)	inactive		inactive	inactive		inactive
C/C=C/C(=O)O	inactive	inactive	inactive	inactive	inactive	inactive	inactive	inactive	inactive	inactive	inactive	inactive	inactive	7.56% (inactive) and 0.71% (inactive)	inactive		inactive			
O=C(c1ccc(OCCN2CCCCC2)cc1)c1c(-c2ccc(O)cc2)sc2cc(O)ccc12	30.7 µM (active) and 48.6 µM (active) and 18.8 µM (active)				24.4 µM (active) and 30.6 µM (active)				43.7 µM (active) and 49 µM (active) and inactive	inactive		113 µM (active) and inactive			54.9 µM (active) and inactive	19.5 µM (active) and 23.9 µM (active)	inactive	inactive		inactive
c1cc(N(CC2CO2)CC2CO2)ccc1OCC1CO1 (stereo unspecified)	48.6 µM (active)	inactive	61.1 µM (active)	54.5 µM (active)		inactive	9.7 µM (active)	inactive				inactive	61.2 µM (active) and 54.5 µM (active)	-51.1% (inactive) and -59.2% (inactive)	inactive	24.6 µM (active) and 21.9 µM (active)	inactive	inactive		
Cc1ncc[nH]1	inactive	inactive	inactive	inactive	inactive			inactive	inactive	inactive	inactive	inactive			inactive	inactive	inactive			
O=C(/C=C/C=C/c1ccc2c(c1)OCO2)N1CCCCC1		5.04 µM (active) and 6.33 µM (active)	inactive	inactive	inactive	inactive	17.3 µM (active) and 9.69 µM (active)	inactive	inactive			inactive	inactive	24.4% (active) and 12.9% (active)	inactive	55.1 µM (active)	inactive	1.73 µM (active) and 3.86 µM (active)		inactive
CN(C)CCN(Cc1cccs1)c1ccccn1	inactive	inactive	inactive	inactive	inactive			inactive	inactive	inactive		inactive			inactive	inactive	inactive			
COc1cc([C@@H]2c3cc4c(cc3[C@H](O)[C@H]3COC(=O)[C@H]23)OCO4)cc(OC)c1OC		inactive	inactive		inactive			inactive	inactive	inactive	inactive	inactive			inactive	0.0489 µM (active)	inactive	inactive		48.5 nM (active) and 59.6 nM (active)
